Measured values from PubChem BioAssay (NCI).
The panel holds about 79,000 compounds, 15% with a hit somewhere; the sample as a whole holds those more often. A number with no mark means an inactive call. The source made the active and inactive calls. No stated cut-off is given here; in the data, active means growth inhibition above about 70%; inactive means the rest.

How the values were obtained:
[1] = NCI Yeast Anticancer Drug Screen. Data for the rad50 strain (AID 155);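 further: 0% = growth of vehicle-only cultures of the same strain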; details: S. cerevisiae rad50 strain growth inhibition, active compounds read high
Procedure, shortened: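 A DNA repair-deficient yeast mutant serves as the test organism; compound-induced growth inhibition is calculated against vehicle-treated cells.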

[2] = NCI Yeast Anticancer Drug Screen. Data for the mec2-1 strain (AID 157); details: S. cerevisiae mec2-1 strain, active compounds read high
Procedure, shortened: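 Each compound was tested on mec2-1 yeast, a strain altered in DNA damage repair or cell cycle control. Growth inhibition is reported relative to vehicle.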

[3] = NCI Yeast Anticancer Drug Screen. Data for the sgs1 mgt1 strain (AID 161);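 further: 0% = growth of cultures given vehicle only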; details: S. cerevisiae sgs1 mgt1 strain, active compounds read high
Procedure, shortened: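 Test agents were incubated with a DNA-repair-mutant yeast strain. Growth was then read and compared against vehicle-treated controls.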

[4] = NCI Yeast Anticancer Drug Screen. Data for the cln2 rad14 strain (AID 165);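 further: 0% = growth equal to vehicle treated cultures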; details: S. cerevisiae cln2 rad14 strain, active compounds read high
Procedure, shortened: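 Test compounds were added to cln2 rad14 yeast cultures; inhibition of growth was then determined by comparison with vehicle treatment.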

[5] = NCI Yeast Anticancer Drug Screen. Data for the bub3 strain (AID 167); details: S. cerevisiae bub3 mutant strain, active compounds read high
Procedure, shortened: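 Inhibition values come from growth of compound-treated mutant yeast normalised to vehicle-treated controls.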

[6] = NCI Yeast Anticancer Drug Screen. Data for the mlh1 rad18 strain (AID 175); details: S. cerevisiae mlh1 rad18 strain growth inhibition, active compounds read high
Procedure, shortened: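 Inhibition values reflect reduced growth of mutant yeast versus vehicle-treated controls following compound exposure; the mutations affect DNA damage repair.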

[7] = at 5.0 µM (retest, dose inferred, filed as 0.5)
[8] = at 50.0 µM (retest, dose inferred, filed as 5.0)

| SMILES | growth inhibition [1, 7] | growth inhibition [1, 8] | growth inhibition ([1]; at 50.0 µM) | growth inhibition [2, 7] [%] | growth inhibition [2, 8] | growth inhibition ([2]; at 50.0 µM) | growth inhibition [3, 7] [%] | growth inhibition [3, 8] | growth inhibition ([3]; at 50.0 µM) | growth inhibition [4, 7] [%] | growth inhibition [4, 8] | growth inhibition ([4]; at 50.0 µM) | growth inhibition [5, 7] | growth inhibition [5, 8] | growth inhibition ([5]; at 50.0 µM) | growth inhibition [6, 7] | growth inhibition [6, 8] | growth inhibition ([6]; at 50.0 µM) |
| --- | --- | --- | --- | --- | --- | --- | --- | --- | --- | --- | --- | --- | --- | --- | --- | --- | --- | --- |
| CCOC(=O)C(=O)CC1=Nc2ccccc2SC(c2cccc(C)c2)C1 (stereo not given) | 2% | 81% (active) | 91.9% (active) | -1 | 98% (active) | 92.9% (active) | 7 | 98% (active) | 99.2% (active) | -2 | 86% (active) | 50% | 12% | 98% (active) | 99.1% (active) | 2% | 97% (active) | 97.5% (active) |
| O=C([O][Sb]([O]C(=O)C(Cl)(Cl)Cl)([c]1ccccc1)([c]1ccccc1)[c]1ccccc1)C(Cl)(Cl)Cl | 12% | 76% (active) | 41% | 7 | 56% | 29.2% | 10 | 77% (active) | 67.1% | -5 | 55% | 11.9% | 6% | 76% (active) | -69.9% | 3% | 79% (active) | 66.7% |
| C[C@@H]1CC=C[C@@H](NC(=O)OCc2ccccc2)[C@H]1C=O | -4% | 30% | 13.6% | -5 | -2% | -7.1% | -2 | 15% | 69.3% | -8 | 12% | 15.7% | -18% | 47% | 5.3% | -20% | 40% | 80.2% (active) |
| Cc1n(CC(C)C)c2c([n+]1CC(=O)c1ccc([N+](=O)[O-])cc1)C(=O)c1ccccc1C2=O | 56% | 92% (active) | 88.2% (active) | 25 | 98% (active) | 90.7% (active) | 44 | 98% (active) | 91.3% (active) | 66 | 98% (active) | 89.8% (active) | 84% (active) | 98% (active) | 89.9% (active) | 47% | 96% (active) | 90.2% (active) |
| CC(=O)N1c2ccccc2Sc2ccc(C(=O)CCl)cc21 | 14% | 79% (active) | 95.7% (active) | 19 | 95% (active) | 95.7% (active) | 15 | 91% (active) | 93.9% (active) | 9 | 50% | 81.2% (active) | 8% | 91% (active) | 95.8% (active) | 30% | 94% (active) | 94.7% (active) |
| Cc1nnc2nc3c(nn12)c1ccccc1n3C | -155% | -54% | 46.3% | -49 | -33% | 31.8% | -65 | -46% | 15.8% | -60 | -44% | 75.8% (active) | -64% | -57% | -0.35% | -146% | -77% | 5.45% |
| Cc1cc(O)ccc1C1(c2ccc(F)cc2)OC(=O)c2ccccc21 (stereo not given) | 31% | 99% (active) | 90.1% (active) | 32 | 99% (active) | 91.8% (active) | 37 | 99% (active) | 88.2% (active) | 31 | 97% (active) | 91.5% (active) | 29% | 98% (active) | 90.3% (active) | 45% | 99% (active) | 89.6% (active) |
| Sc1c(Br)cc(Br)cc1Br.[Ag] | 7% | 99% (active) | 31.6% | 6 | 100% (active) | 30.9% | 26 | 99% (active) | 72.4% (active) | 6 | 99% (active) | 14.6% | -1% | 100% (active) | 30.7% | 19% | 99% (active) | 59.5% |
| CC(C)(C)C(=O)CC(=O)C(F)(F)C(F)(F)C(F)(F)F.CC(C)(C)C(=O)CC(=O)C(F)(F)C(F)(F)C(F)(F)F.CC(C)(C)C(=O)CC(=O)C(F)(F)C(F)(F)C(F)(F)F.[Er] | 92% (active) | 28% | 92.5% (active) | 65 | 9% | 91% (active) | 43 | 38% | 91.2% (active) | 40 | 38% | 88.8% (active) | 40% | 34% | 91.2% (active) | 90% (active) | 26% | 65.8% |
| COc1ccc(/C=C2\C(=O)N(C)C(=O)c3cc(OC)c(OC)cc32)cc1OC | 1% | 12% | 61.4% | 0 | 16% | 47.5% | -3 | -4% | 62.9% | 0 | 19% | 46.6% | 5% | 32% | 39.5% | 2% | 19% | 65% |
